system: MERTK; details: concentration: 1 μM, replicates: in singlicate; n = 1
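Further: KINOMEscan kinase panel screen.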

Row | SMILES | %Inh [%]
1 | CCn1c(-c2cccnc2O)nc2cnccc21 [SB-736715] | 26
2 | Cl.Oc1ccc(-c2nc(-c3ccccc3)[nH]c2-c2ccncc2)cc1 [SB-428218] | 0
3 | CC(=O)Nc1nc2cnc(Nc3cc(NC(=O)c4cccc(CCC#N)c4)ccc3C)nc2s1 | 12
4 | O=S(=O)(c1ccc(-c2ccnc3[nH]ccc23)cc1)N1CCCC1 [GSK846226] | 16
5 | CN1C(=O)C(Nc2ccc(Cl)c(C(=O)O)c2)=C(c2ccc(Cl)cc2)C1=O [SB-404290] | 11
6 | Fc1cc(Cl)ccc1Nc1ccnc2cc(I)ccc12 [GW551191] | 30
7 | O=c1cc(N2CCOCC2)nc2n(Cc3cccc(Cl)c3Cl)ccn12 [GSK2286295] | 29
8 | Cn1ccc2ncnc(Oc3ccc(NC(=O)Nc4ccccc4)cc3)c21 | 0
9 | COc1cc(Nc2nccc(N3CCC(NC(=O)Nc4cc(C)ccc4C)C3)n2)cc(OC)c1OC (stereo not drawn) [GSK1379762] | 51
10 | CC(C)(C)c1ccc(C(=O)Nc2cn3cc(Cl)ccc3n2)cc1 | 0
11 | COc1ccccc1CNC(=O)c1cc(C(=O)c2ccccc2C)c[nH]1 [GSK364507] | 0
12 | O=C(O)COc1ncnc2cc(-c3ccc4[nH]ncc4c3)sc12 | 0
13 | CS(=O)(=O)c1ccc(-c2nc3n(c2-c2ccncc2)CCC3)cc1 [SKF-105942] | 24
14 | Cc1c(Cn2ccn3c(=O)cc(N4CCOCC4)nc23)cccc1C(F)(F)F [GSK2289044] | 15
15 | O=C(Nc1n[nH]c2cc(-c3cccc(F)c3F)ccc12)C1CC1 [SB-733894] | 0
16 | Cc1csc(-c2nc(Nc3ccncc3)c3ccccc3n2)n1 [GW869640] | 0
17 | Cl.NC(=O)c1cccc(Nc2nccc(Nc3ccc(Oc4cccc(Cl)c4)c(Cl)c3)n2)c1 [GW659008] | 33
18 | O=C1NC(=O)C(N2CCc3ccccc32)=C1c1ccccc1Cl [SB-373598] | 27

Row | SMILES | %Inh [%]
19 | COC(=O)c1c(-c2ccccc2)c2cc(C(=O)O)ccc2c(=O)n1Cc1ccccc1 | 0
20 | Cc1cc(-c2ccc3c(c2)CC[C@@H](N[C@@H](C)c2ccccc2)C3)cnc1N.Cl [GW412617] | 26
21 | Nc1ncnc2[nH]c(-c3ccccc3)nc12 [AH5015] | 0
22 | O=C(Nc1n[nH]c2nc(-c3nccs3)c(Br)cc12)C1CC1 [SB-742251] | 12
23 | Cc1ccccc1-n1cnc2c(N)ncnc21 [SKF-97510] | 7
24 | Clc1cc(Cl)cc(Nc2ccnc(Nc3cc(Cl)cc(Cl)c3)n2)c1 [GSK175726] | 0
25 | Cn1ccc2ncnc(Oc3ccc(Nc4nc5ccccc5[nH]4)cc3)c21 | 8
26 | CCCc1ccc(S(=O)(=O)NC2CCN(c3ccnc(Nc4ccc(F)cc4)n3)C2)cc1 (stereo not drawn) [GSK1379715] | 0
27 | COc1cc2nccc(Nc3ccc(NC(=O)c4ccc(C)cc4)c(O)c3)c2cc1OC.Cl [GW440132] | 5
28 | CCn1c(-c2ccccn2)nc2cnccc21 [SB-736398] | 0
29 | Cl.O=C(Nc1cccc(-c2nn3ncccc3c2-c2ccnc(Nc3cccnc3)n2)c1)c1c(F)cccc1F [GSK312879] | 12
30 | Cc1ccc(NC(=O)Nc2cccc(Cl)c2)cc1-c1ccc(C(=O)Nc2ccncc2)cc1 [GSK1398468] | 0
31 | O=C(Nc1ccc2c(c1)OCO2)NC1CCN(c2ccnc(Nc3ccc(F)cc3)n2)C1 (stereo not drawn) [GSK1379724] | 0
32 | COc1ccc(Nc2nccc(NCCNC(=O)Nc3ccccc3F)n2)cc1 [GSK1379901] | 24
33 | COc1ccc(Nc2nccc(-c3cccc(NC(=O)c4cc5cc(F)ccc5[nH]4)c3)n2)cc1 [GSK1229782] | 47
34 | Cc1cc(N2Cc3ccccc3C2)nc(Nc2ccc(S(=O)(=O)N3CCOCC3)cc2)n1.Cl [GSK1669917] | 9
35 | COc1ccc(CNC(=O)NC2CCN(c3ccnc(Nc4cc(OC)c(OC)c(OC)c4)n3)C2)cc1 (stereo not drawn) [GSK1379748] | 36
36 | Cc1ccc(-c2cc(-c3c[nH]nc3-c3ccccn3)ccn2)cc1 [GW684088] | 13

system: MET; details: concentration: 1 μM, replicates: in singlicate; n = 1

Row | SMILES | %Inh [%]
37 | CCn1c(-c2cccnc2O)nc2cnccc21 [SB-736715] | 0
38 | Cl.Oc1ccc(-c2nc(-c3ccccc3)[nH]c2-c2ccncc2)cc1 [SB-428218] | 0
39 | CC(=O)Nc1nc2cnc(Nc3cc(NC(=O)c4cccc(CCC#N)c4)ccc3C)nc2s1 | 7
40 | O=S(=O)(c1ccc(-c2ccnc3[nH]ccc23)cc1)N1CCCC1 [GSK846226] | 0
41 | CN1C(=O)C(Nc2ccc(Cl)c(C(=O)O)c2)=C(c2ccc(Cl)cc2)C1=O [SB-404290] | 0
42 | Fc1cc(Cl)ccc1Nc1ccnc2cc(I)ccc12 [GW551191] | 8
43 | O=c1cc(N2CCOCC2)nc2n(Cc3cccc(Cl)c3Cl)ccn12 [GSK2286295] | 0
44 | Cn1ccc2ncnc(Oc3ccc(NC(=O)Nc4ccccc4)cc3)c21 | 28
45 | COc1cc(Nc2nccc(N3CCC(NC(=O)Nc4cc(C)ccc4C)C3)n2)cc(OC)c1OC (stereo not drawn) [GSK1379762] | 42
46 | CC(C)(C)c1ccc(C(=O)Nc2cn3cc(Cl)ccc3n2)cc1 | 0
47 | COc1ccccc1CNC(=O)c1cc(C(=O)c2ccccc2C)c[nH]1 [GSK364507] | 0
48 | O=C(O)COc1ncnc2cc(-c3ccc4[nH]ncc4c3)sc12 | 1
49 | CS(=O)(=O)c1ccc(-c2nc3n(c2-c2ccncc2)CCC3)cc1 [SKF-105942] | 0
50 | Cc1c(Cn2ccn3c(=O)cc(N4CCOCC4)nc23)cccc1C(F)(F)F [GSK2289044] | 0
51 | O=C(Nc1n[nH]c2cc(-c3cccc(F)c3F)ccc12)C1CC1 [SB-733894] | 0
52 | Cc1csc(-c2nc(Nc3ccncc3)c3ccccc3n2)n1 [GW869640] | 30
53 | Cl.NC(=O)c1cccc(Nc2nccc(Nc3ccc(Oc4cccc(Cl)c4)c(Cl)c3)n2)c1 [GW659008] | 37
54 | O=C1NC(=O)C(N2CCc3ccccc32)=C1c1ccccc1Cl [SB-373598] | 17

Row | SMILES | %Inh [%]
55 | COC(=O)c1c(-c2ccccc2)c2cc(C(=O)O)ccc2c(=O)n1Cc1ccccc1 | 0
56 | Cc1cc(-c2ccc3c(c2)CC[C@@H](N[C@@H](C)c2ccccc2)C3)cnc1N.Cl [GW412617] | 0
57 | Nc1ncnc2[nH]c(-c3ccccc3)nc12 [AH5015] | 0
58 | O=C(Nc1n[nH]c2nc(-c3nccs3)c(Br)cc12)C1CC1 [SB-742251] | 0
59 | Cc1ccccc1-n1cnc2c(N)ncnc21 [SKF-97510] | 0
60 | Clc1cc(Cl)cc(Nc2ccnc(Nc3cc(Cl)cc(Cl)c3)n2)c1 [GSK175726] | 0
61 | Cn1ccc2ncnc(Oc3ccc(Nc4nc5ccccc5[nH]4)cc3)c21 | 0
62 | CCCc1ccc(S(=O)(=O)NC2CCN(c3ccnc(Nc4ccc(F)cc4)n3)C2)cc1 (stereo not drawn) [GSK1379715] | 0
63 | COc1cc2nccc(Nc3ccc(NC(=O)c4ccc(C)cc4)c(O)c3)c2cc1OC.Cl [GW440132] | 0
64 | CCn1c(-c2ccccn2)nc2cnccc21 [SB-736398] | 15
65 | Cl.O=C(Nc1cccc(-c2nn3ncccc3c2-c2ccnc(Nc3cccnc3)n2)c1)c1c(F)cccc1F [GSK312879] | 0
66 | Cc1ccc(NC(=O)Nc2cccc(Cl)c2)cc1-c1ccc(C(=O)Nc2ccncc2)cc1 [GSK1398468] | 0
67 | O=C(Nc1ccc2c(c1)OCO2)NC1CCN(c2ccnc(Nc3ccc(F)cc3)n2)C1 (stereo not drawn) [GSK1379724] | 0
68 | COc1ccc(Nc2nccc(NCCNC(=O)Nc3ccccc3F)n2)cc1 [GSK1379901] | 0
69 | COc1ccc(Nc2nccc(-c3cccc(NC(=O)c4cc5cc(F)ccc5[nH]4)c3)n2)cc1 [GSK1229782] | 0
70 | Cc1cc(N2Cc3ccccc3C2)nc(Nc2ccc(S(=O)(=O)N3CCOCC3)cc2)n1.Cl [GSK1669917] | 0
71 | COc1ccc(CNC(=O)NC2CCN(c3ccnc(Nc4cc(OC)c(OC)c(OC)c4)n3)C2)cc1 (stereo not drawn) [GSK1379748] | 9
72 | Cc1ccc(-c2cc(-c3c[nH]nc3-c3ccccn3)ccn2)cc1 [GW684088] | 0
